Screens: PubChem BioAssay, several laboratories
14-3-3 Bad PPI = inhibitors of 14-3-3 zeta/Bad binding, primary screen, biochemical, TR-FRET, bovine 14-3-3 zeta | 14-3-3 protein zeta/delta (Bos taurus), P63103 | TR-FRET 14-3-3zeta/Dy647-pBad peptide displacement, 1 h | inhibition, % at 21.7 µM | 0.71% of 220,000 active | AID 781, 2007;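 active = inhibition above about 70%, limit read from the data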
Target sequence (P63103 whole entry, looked up): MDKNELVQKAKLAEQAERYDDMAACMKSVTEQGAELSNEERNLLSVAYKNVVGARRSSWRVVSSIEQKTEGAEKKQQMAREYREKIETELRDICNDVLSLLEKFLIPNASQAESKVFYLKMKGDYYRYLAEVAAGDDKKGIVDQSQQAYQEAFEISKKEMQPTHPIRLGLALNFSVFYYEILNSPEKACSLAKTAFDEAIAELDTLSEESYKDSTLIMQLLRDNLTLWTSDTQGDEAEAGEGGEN
zVAD death inh = inhibitors of zVAD-triggered necroptosis, primary screen, L929 cells; L929 zVAD necroptosis rescue, ATP luminescence, 24 h; with zVAD 60 µM; viability rescue, % at 10 µM; 0.38% of 220,000 active;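 active = activation, scaled between plate controls, above about 75%, limit read from the data; inactive = activation under that limit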
m-calpain inh = inhibitors of pig calpain II, primary screen, biochemical, fluorogenic peptide substrate, 1536-well; inhibition, % at 16 µM; purified calpain II, 30 min; 0.37% of 220,000 active;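 active = inhibition above about 50%, limit read from the data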
TNF necrop inh = inhibitors of TNF-alpha triggered necroptosis, primary screen, cell-based, Jurkat FADD-/-, single concentration; Jurkat FADD-/- TNF necroptosis rescue, ATP luminescence, 24 h; 0 = TNF only, 100 = no-TNF cells; activation (protection from cell death), % at 10 µM; 0.068% of 220,000 active;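 active = activation, meaning protection from cell death, of at least 50% relative to plate controls; inactive = activation below 50%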;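 also: necroptosis triggered by 40 ng/mL TNF-alpha added together with compound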
ROMK primary = ROMK potassium channel modulators, primary screen, cell-based, thallium flux, MLSMR library; Tet-inducible ROMK, thallium flux fluorescence; actives lie on both sides; 2% of 130,000 active; ATP-sensitive inward rectifier potassium channel 1 (Homo sapiens), P48048; B-score at 10 µM; AID 1918, 2009;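 active = signal ratio slope over the read window, or its plate-corrected B-score, at least 3 SD from the plate mean, either direction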;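 also: B-score of the F/F0 ratio slope over 7 to 12 s after thallium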
Target sequence (P48048 whole entry, looked up): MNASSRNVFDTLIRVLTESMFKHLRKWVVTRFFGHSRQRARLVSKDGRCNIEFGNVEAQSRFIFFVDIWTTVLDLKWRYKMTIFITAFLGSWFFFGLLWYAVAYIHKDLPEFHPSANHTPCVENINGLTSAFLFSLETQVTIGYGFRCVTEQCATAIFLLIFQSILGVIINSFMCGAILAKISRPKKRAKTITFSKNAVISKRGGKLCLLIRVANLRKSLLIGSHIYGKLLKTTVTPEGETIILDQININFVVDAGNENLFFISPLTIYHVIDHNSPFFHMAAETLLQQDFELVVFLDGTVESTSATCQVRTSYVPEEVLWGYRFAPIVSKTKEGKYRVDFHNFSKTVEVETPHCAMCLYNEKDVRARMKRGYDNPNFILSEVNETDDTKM
Efa HMGR inh = inhibitors of E. faecalis class II HMGR, primary screen, biochemical, Enterococcus faecalis; purified E. faecalis HMGR, NADPH absorbance 340 nm kinetic; inhibition, % at 10 µM; 0.41% of 190,000 active;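 active = inhibition above a set limit, the median over all tested compounds plus 3 SD, cut at about 9.5% in these data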;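 also: enzyme runs in reverse so mevalonate oxidation gives rising NADPH absorbance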
zVAD death conf = inhibitors of zVAD-triggered necroptosis in L929, confirmation, L929 cells, duplicate runs. L929 zVAD-induced necroptosis rescue, ATP luminescence, 24 h. AID 463117, 2010. activation (protection from necroptosis), % at 10 µM. 16% of 760 active. shares compounds with zVAD death inh;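 active = mean protection from necroptosis of at least 50% over duplicate tests; inactive = mean protection below 50%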
Each line names hits and unclear results; the compound was inactive in the other large screens (follow-up assays come after a bar, where shown). Only some compounds are listed: those with a hit (about 3% of all), similar ones and a draw of the others.

CCOc1ccc(N2C(=O)c3cccnc3C2Nc2ccc(Cl)cc2)cc1 (centres undefined)	none
c1ccc(-n2cnc3cc(NCc4cccs4)ccc32)cc1	zVAD death inh 85 (no result: ROMK primary) | zVAD death conf inactive
COc1ccc(N2C3=C(CC4=C2CC(C)(C)CC4=O)C(=O)CC(C)(C)C3)cc1	zVAD death inh 95 (no result: ROMK primary) | zVAD death conf inactive
COc1cc(/C=N/Nc2nc3ccccc3[nH]c2=O)ccc1O	zVAD death inh 78 | zVAD death conf inactive
CC1C/C(=C/c2cccn2C)C(=O)/C(=C/c2cccn2C)C1 (centres undefined)	none (no result: ROMK primary)
CCOC(=O)c1ccc(NC(=O)Nc2ccn(C)n2)cc1	zVAD death inh 86 (no result: ROMK primary) | zVAD death conf inactive
COc1ccccc1Nc1nc(-c2ccccc2O)nc2ccccc12	zVAD death inh 76 | zVAD death conf inactive
O=C1C=CC(O)(c2cc(=O)c3c(O)cc(O)cc3o2)C=C1	zVAD death inh 125 | zVAD death conf 166
COc1ccc(NC(=O)Nc2nc3c(s2)CCCC3)cc1	zVAD death inh 79 (no result: ROMK primary) | zVAD death conf inactive
O=S(=O)(Nc1cccnc1)c1ccc2c(c1)OCCO2	none (no result: ROMK primary)
COc1ccc(CC(=O)Nc2ccc(C(=O)Nc3nccs3)cc2)cc1OC	zVAD death inh 83 | zVAD death conf 63
CC(C)Cc1csc(NC(=O)c2ccc(Br)cc2)c1C(=O)O	none (no result: ROMK primary, Efa HMGR inh)
O=C(Nc1nccs1)c1ccc(S(=O)(=O)NCc2cccs2)cc1	zVAD death inh 100 (no result: 14-3-3 Bad PPI) | zVAD death conf 85
CCSc1nnc(NC(=O)CCc2ccc(OC)cc2)s1	none (no result: ROMK primary)
COc1cc(/C=C(\C#N)c2nc(-c3cc4ccccc4oc3=O)cs2)ccc1O	none
CNc1ncc(C(=O)c2ccc(F)cc2)s1	zVAD death inh 85 | zVAD death conf inactive
COC(CNC(=O)c1ccc2c(c1)ncn2-c1cccc(F)c1)OC	zVAD death inh 76 | zVAD death conf inactive
COC(CNC(=O)c1ccc2c(c1)ncn2-c1ccc(F)c(F)c1)OC	zVAD death inh 77 | zVAD death conf inactive
COc1ccc(S(=O)(=O)N(CC(=O)NC2CC2)c2ccc(C)cc2)cc1OC	none (no result: ROMK primary)
C/C(=N\NC(=O)c1ccccc1)c1ccc(-n2ccnc2)cc1	none
O=C(NN=C1CCCCCC1)c1ccc(Br)o1	none
O=C(NC(=S)Nn1cnnc1)c1cccc(Br)c1	none
CCn1ncc(-c2cc(C(=O)O)no2)c1C	none
Cc1nc2ncccn2c1-c1csc(Nc2ccc(O)cc2)n1	zVAD death inh 88 | zVAD death conf inactive
Cc1ccc(C)c2[nH]c(=O)c(C(c3nnnn3C(C)(C)C)N3CC=C(c4ccc(F)cc4)CC3)cc12 (centres undefined)	none
O=c1oc2ccccc2n1CSC1=NCCS1	zVAD death inh 101, TNF necrop inh 61 (no result: ROMK primary) | zVAD death conf inactive
Cc1ccc(Cl)cc1NC(=O)COC(=O)c1ccc(N2CCCC2)c([N+](=O)[O-])c1	none
O=C(NCc1ccccc1)c1n[nH]nc1-c1ccccc1O	none
CCC(C(=O)NC(C)(C)C)N(C(=O)Cn1nnc(-c2ccccc2F)n1)c1cccc2c1CCCC2 (centres undefined)	none (no result: ROMK primary)
Oc1ccc(/C=N/Nc2ncc(Br)cn2)c(O)c1	zVAD death inh 92 (no result: ROMK primary) | zVAD death conf inactive
Nc1cc(Cl)ccc1Oc1ccccc1	none (no result: ROMK primary)
Cn1c(C(=O)NCCN2CCOCC2)cc2c(=O)n(C)c3ccccc3c21	none (no result: ROMK primary)
Nc1ccc(C(=O)Nc2nccs2)cc1	zVAD death inh 81 | zVAD death conf inactive
Cc1csc(NC(=O)CSc2nncc(=O)n2N)n1	none
O=C(Nc1nccs1)c1ccccc1[N+](=O)[O-]	none
COc1cc(/C=N/Nc2nc3ccccc3[nH]2)cc(Br)c1OCC(=O)N(C)C	zVAD death inh 75, TNF necrop inh 64 | zVAD death conf 60
O=C(/C(=C/c1ccc(Cl)cc1)c1nc2ccccc2[nH]1)c1ccccc1	zVAD death inh 107 (no result: ROMK primary) | zVAD death conf inactive
CCn1c(SCc2ccc(C(=O)Nc3nccs3)cc2)nnc1-c1ccc(N)cc1	zVAD death inh 88 | zVAD death conf 71
CCOc1ccccc1NC(=O)Nc1cnccn1	zVAD death inh 80 (no result: ROMK primary) | zVAD death conf inactive
Cc1ccc(C(=O)Nc2nccs2)cc1	zVAD death inh 86 | zVAD death conf inactive
CCOC(=O)c1ccc2[nH]c3c(c2c1)CCCC3C(=O)OCC (centres undefined)	zVAD death inh 75 (no result: ROMK primary) | zVAD death conf inactive
COCc1cc(=O)[nH]c(Nc2nc3ccccc3o2)n1	none
Cc1ccc2c(c1)N(C(=O)NC1CCCCC1)C(C)(C)CC2C (centres undefined)	zVAD death inh 82 | zVAD death conf 81
CC(CCc1ccccc1)N1CCN(Cc2ccccc2)CC1 (centres undefined)	none (no result: ROMK primary)
COc1ccc(O)c(/C=N/Nc2nc3ccccc3[nH]2)c1	none
CCC(=O)Nc1ccc2c(c1)ncn2-c1ccc(C)cc1	zVAD death inh 84 | zVAD death conf inactive
CCc1ccccc1NC(=S)N(CCOC)C(C)c1ccco1 (centres undefined)	none (no result: ROMK primary, Efa HMGR inh)
Cc1ccc(Nc2nc(-c3c(C)nc4ncccn34)cs2)cc1	none (no result: ROMK primary)
Cc1cc(-c2n[nH]c(=S)n2/N=C/C(Cl)=C/c2ccccc2)n[nH]1	zVAD death inh 83 (no result: ROMK primary) | zVAD death conf inactive
CCOC(=O)N1CCN(C(=O)COc2cccc3c2CCN(Cc2ccccc2C)C3=O)CC1	none (no result: ROMK primary)
Cc1cccc(Oc2ccc(S(=O)(=O)N3CCCCC3)cc2N)c1	none
CCC(=O)Nc1ccc2c(c1)ncn2-c1ccc(OC)cc1	zVAD death inh 81 (no result: ROMK primary) | zVAD death conf inactive
COc1cccc(Nc2nc(NCC3CCCO3)c3ccccc3n2)c1 (centres undefined)	none
Cc1ccc(Sc2cnn(-c3ccccc3)c(=O)c2Cl)cc1	none
O=C(Nc1nccs1)c1ccc(S(=O)(=O)NCC2CCCCC2)cc1	zVAD death inh 123 (no result: 14-3-3 Bad PPI) | zVAD death conf 52
COc1ccc(F)cc1C(=O)C1CCCN(Cc2ccc(Sc3nncn3C)o2)C1 (centres undefined)	none
COc1cc(/C=N/Nc2nc3ccccc3[nH]2)ccc1O	zVAD death inh 79 | zVAD death conf inactive
